Results taken from the supplement of paper PMC10849652.
Of roughly 7,900 targets only a part is listed; those with a hit were picked by preference. About 0.6% of all pairs of compound and target were hits. Values without a mark were called inactive.

Legend:
Experiment in all cases: log2 fold change, soluble protein after heating vs DMSO (PISA); higher = thermal stabilisation; K562 cells, 10 uM, 30 min; active = over 0.2 and 3.5 SD of the protein, either way, in both replicates (recomputed)
[1] = compound: C1=CC=C(C=C1)[C@H](COC2=CC3=C(C=C2)NC(=O)N3)NC(=O)C4=CC=CN(C4=O)CC5=CC(=C(C=C5)F)F
In short: (§1)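 K562 cells at 2×10^6 cells/mL were given 10 μM compound for 30 min. Aliquots then went through 3 min of heating across 48°C-58°C, were pooled, and were extracted in PBS with 0.5% NP-40 at 4°C, and the supernatant after 21,000xg for 90 min was quantified by TMTpro 16plex LC-MS/MS with channel sums equalised. Thermal stability relative to control samples, from duplicates, is given as log2 fold change.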

[2] = compound: CC1=C(SC2=C1C(=N[C@H](C3=NN=C(N32)C)CC(=O)N)C4=CC=C(C=C4)Cl)C
In short: as §1

[3] = compound: CC1=C2C(=CC=C1)N=C(N(C2=O)C3=CC=CC=C3C)CN4C=NC5=C(N=CN=C54)N
In short: as §1

[4] = compound: Cc1sc2c(c1C)C(c1ccc(Cl)cc1)=N[C@@H](CC(=O)OC(C)(C)C)c1nnc(C)n1-2
In short: as §1

[5] = compound: c1ccc([C@@H]2C[C@H]2NC2CCNCC2)cc1
In short: as §1

Chain of UniProt P0CAP2 (P0CAP2 whole entry, looked up): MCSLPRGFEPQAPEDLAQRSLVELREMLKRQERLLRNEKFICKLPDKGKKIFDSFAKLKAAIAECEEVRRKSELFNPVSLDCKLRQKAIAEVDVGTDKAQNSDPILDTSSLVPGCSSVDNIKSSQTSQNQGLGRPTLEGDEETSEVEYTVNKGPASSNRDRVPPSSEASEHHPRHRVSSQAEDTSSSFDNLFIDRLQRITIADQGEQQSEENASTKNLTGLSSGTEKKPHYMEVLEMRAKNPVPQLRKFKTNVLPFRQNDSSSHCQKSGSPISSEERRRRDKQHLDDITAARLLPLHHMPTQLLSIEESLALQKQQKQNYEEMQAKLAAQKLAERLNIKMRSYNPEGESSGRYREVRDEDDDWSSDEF
Chain of UniProt Q9Y478 (Q9Y478 whole entry, looked up): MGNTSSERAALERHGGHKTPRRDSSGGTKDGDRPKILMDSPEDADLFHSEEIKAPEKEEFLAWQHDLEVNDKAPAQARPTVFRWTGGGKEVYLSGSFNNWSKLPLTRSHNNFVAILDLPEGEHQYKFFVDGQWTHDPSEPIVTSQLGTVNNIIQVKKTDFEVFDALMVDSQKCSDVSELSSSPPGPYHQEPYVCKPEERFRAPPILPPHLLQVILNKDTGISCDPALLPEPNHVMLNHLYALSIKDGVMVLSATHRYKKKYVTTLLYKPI
Chain of UniProt Q9Y5Y5 (Q9Y5Y5 whole entry, looked up): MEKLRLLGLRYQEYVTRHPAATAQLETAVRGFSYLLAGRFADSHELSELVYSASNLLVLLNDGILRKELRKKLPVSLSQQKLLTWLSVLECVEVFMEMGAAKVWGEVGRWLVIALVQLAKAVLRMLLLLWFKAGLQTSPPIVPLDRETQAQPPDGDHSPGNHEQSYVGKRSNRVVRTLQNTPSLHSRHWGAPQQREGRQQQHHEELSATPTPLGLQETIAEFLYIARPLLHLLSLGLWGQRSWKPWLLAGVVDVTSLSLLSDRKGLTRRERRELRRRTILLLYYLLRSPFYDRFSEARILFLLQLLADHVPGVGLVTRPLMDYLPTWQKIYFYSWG
Chain of UniProt P41247 (P41247 whole entry, looked up): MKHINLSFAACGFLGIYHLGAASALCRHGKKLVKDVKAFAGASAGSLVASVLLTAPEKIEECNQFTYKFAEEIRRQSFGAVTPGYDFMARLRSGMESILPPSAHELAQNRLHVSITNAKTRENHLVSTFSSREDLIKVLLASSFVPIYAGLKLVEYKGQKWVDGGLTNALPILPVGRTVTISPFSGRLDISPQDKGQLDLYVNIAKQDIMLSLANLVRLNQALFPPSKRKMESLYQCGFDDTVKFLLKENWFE
Chain of UniProt Q5MIZ7 (Q5MIZ7 whole entry, looked up): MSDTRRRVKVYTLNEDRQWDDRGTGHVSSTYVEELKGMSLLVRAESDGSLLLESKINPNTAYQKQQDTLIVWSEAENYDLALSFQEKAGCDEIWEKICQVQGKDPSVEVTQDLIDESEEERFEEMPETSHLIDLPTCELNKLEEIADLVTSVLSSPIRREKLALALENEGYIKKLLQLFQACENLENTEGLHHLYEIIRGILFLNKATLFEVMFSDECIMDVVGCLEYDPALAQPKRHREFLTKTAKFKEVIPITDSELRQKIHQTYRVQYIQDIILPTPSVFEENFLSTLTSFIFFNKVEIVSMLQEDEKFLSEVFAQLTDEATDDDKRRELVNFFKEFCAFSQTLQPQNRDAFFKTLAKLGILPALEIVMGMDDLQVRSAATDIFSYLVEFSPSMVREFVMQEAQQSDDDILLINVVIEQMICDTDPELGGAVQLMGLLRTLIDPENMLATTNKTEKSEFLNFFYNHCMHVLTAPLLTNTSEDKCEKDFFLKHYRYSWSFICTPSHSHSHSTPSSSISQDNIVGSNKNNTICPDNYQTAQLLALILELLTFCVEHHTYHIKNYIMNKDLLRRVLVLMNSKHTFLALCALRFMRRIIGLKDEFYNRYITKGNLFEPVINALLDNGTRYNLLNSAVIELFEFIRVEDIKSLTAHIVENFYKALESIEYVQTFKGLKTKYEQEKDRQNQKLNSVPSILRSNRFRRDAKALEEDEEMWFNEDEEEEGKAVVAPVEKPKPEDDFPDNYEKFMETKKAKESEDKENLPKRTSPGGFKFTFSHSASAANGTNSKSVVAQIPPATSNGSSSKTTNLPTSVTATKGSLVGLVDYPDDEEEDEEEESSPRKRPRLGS
Chain of UniProt O15305 (O15305 whole entry, looked up): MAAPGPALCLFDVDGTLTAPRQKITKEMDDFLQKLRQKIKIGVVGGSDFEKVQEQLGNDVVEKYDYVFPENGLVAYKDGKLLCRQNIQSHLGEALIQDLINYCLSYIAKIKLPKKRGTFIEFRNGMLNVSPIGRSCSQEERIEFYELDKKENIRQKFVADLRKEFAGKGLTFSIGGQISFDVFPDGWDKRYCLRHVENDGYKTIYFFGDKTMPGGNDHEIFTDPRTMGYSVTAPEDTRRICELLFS
Chain of UniProt O14974 (O14974 whole entry, looked up): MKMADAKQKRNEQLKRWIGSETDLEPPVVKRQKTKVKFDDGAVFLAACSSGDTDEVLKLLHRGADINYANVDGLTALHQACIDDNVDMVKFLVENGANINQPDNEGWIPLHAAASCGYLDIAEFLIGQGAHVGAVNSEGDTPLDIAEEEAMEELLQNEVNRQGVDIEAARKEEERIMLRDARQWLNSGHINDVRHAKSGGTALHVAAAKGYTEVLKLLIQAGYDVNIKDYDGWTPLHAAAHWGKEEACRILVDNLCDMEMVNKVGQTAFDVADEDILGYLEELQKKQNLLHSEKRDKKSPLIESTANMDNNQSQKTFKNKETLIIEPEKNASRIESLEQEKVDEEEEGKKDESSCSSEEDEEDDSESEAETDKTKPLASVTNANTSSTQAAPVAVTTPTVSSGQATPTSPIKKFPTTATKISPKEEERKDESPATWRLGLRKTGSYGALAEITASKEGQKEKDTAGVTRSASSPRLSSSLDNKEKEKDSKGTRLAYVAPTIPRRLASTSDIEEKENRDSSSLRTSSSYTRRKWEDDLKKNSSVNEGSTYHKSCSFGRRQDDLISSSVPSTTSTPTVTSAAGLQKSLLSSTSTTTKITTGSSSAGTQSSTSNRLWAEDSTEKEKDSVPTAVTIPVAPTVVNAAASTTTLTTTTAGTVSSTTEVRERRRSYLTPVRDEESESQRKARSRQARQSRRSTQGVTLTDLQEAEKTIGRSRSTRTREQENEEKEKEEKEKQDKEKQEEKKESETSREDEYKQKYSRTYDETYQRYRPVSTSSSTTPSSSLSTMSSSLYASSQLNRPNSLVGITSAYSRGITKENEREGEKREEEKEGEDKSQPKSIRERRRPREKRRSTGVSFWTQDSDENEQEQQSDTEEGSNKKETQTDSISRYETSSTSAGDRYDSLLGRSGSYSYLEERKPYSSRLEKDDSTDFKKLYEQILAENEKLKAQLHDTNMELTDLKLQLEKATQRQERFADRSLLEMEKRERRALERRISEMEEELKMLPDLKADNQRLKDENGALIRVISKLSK
Chain of UniProt O95453 (O95453 whole entry, looked up): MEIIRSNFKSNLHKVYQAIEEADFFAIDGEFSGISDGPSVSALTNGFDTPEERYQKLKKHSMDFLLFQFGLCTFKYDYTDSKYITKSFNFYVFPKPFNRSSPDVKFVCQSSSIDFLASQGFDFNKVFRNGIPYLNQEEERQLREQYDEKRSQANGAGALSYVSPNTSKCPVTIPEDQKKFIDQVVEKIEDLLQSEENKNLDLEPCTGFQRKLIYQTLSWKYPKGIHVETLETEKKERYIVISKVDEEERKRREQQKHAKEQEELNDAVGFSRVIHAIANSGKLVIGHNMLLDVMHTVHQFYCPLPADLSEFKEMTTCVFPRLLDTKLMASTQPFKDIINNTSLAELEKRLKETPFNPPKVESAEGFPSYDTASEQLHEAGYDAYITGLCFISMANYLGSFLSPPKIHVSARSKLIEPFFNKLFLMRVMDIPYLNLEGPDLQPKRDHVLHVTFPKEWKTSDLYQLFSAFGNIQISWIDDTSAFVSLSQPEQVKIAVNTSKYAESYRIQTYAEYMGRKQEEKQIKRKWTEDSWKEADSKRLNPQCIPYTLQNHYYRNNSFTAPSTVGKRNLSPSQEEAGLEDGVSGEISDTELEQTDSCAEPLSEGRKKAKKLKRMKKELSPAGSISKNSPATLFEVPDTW
Chain of UniProt Q8WUM4 (Q8WUM4 whole entry, looked up): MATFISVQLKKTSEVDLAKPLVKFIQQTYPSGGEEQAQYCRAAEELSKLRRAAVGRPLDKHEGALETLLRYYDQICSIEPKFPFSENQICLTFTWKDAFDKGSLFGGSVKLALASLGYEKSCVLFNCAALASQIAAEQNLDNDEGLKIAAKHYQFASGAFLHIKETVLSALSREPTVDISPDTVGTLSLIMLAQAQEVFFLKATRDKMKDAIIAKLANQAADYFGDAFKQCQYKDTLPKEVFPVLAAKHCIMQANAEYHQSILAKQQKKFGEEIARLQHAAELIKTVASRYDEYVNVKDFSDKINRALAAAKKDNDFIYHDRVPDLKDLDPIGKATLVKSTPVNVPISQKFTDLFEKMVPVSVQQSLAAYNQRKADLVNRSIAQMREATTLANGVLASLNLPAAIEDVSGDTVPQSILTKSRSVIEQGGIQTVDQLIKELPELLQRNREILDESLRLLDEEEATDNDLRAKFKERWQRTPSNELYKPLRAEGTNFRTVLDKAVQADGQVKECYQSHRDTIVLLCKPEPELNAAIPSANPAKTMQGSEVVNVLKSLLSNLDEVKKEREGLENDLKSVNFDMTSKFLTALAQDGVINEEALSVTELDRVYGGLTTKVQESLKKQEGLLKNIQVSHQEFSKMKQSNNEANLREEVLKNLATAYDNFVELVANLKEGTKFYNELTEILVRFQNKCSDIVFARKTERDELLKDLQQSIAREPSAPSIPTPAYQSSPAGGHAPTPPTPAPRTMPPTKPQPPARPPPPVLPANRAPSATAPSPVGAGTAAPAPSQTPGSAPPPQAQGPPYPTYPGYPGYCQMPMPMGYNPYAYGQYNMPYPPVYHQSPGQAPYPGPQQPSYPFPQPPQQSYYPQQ
Chain of UniProt P06454 (P06454 whole entry, looked up): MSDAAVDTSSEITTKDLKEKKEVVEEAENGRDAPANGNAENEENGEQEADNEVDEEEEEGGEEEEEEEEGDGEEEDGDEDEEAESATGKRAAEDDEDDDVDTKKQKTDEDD

Row | Target | log2 fold change [1] | log2 fold change [2] | log2 fold change [3] | log2 fold change [4] | log2 fold change [5]
1 | PRIM1 (UniProt P49642) | -0.149 | -0.033 | 0.053 | 0.033 | 0.01
2 | PPIL1 (UniProt Q9Y3C6) | -0.046 | 0.012 | 0.021 | 0.032 | -0.052
3 | PDLIM7 (UniProt Q9NR12) | -0.04 | 0.044 | 0.092 | -0.023 | -0.011
4 | PEX16 isoform 2 (UniProt Q9Y5Y5) | -0.01 | 0.095 | 0.087 | -0.031 | -0.048
5 | PIK3R1 (UniProt P27986) | -0.059 | 0.019 | 0.138 | 0.005 | -0.027
6 | PTMA (UniProt P06454) | 0.029 | 0.017 | -0.105 | -0.166 | -0.009
7 | PFAS (UniProt O15067) | -0.08 | 0.021 | 0.144 | 0.014 | -0.065
8 | PTGR2 (UniProt Q8N8N7) | 0.004 | 0.055 | 0.581 (active) | -0.043 | -0.091
9 | PRKD2 (UniProt M0R346) | 0.081 | – | – | – | –
10 | PPP2R5C isoform 2 (UniProt Q13362) | -0.065 | – | – | – | –
11 | PPP1R12A (UniProt O14974) | 0.005 | 0.057 | 0.047 | 0.035 | -0.008
12 | PRKAB1 (UniProt Q9Y478) | 0.011 | 0.037 | -0.024 | -0.093 | -0.037
13 | PDCD2L (UniProt Q9BRP1) | -0.031 | 0.055 | 0.109 | 0.021 | 0.091
14 | PRKD2 isoform 3 (UniProt Q9BZL6) | -0.051 | 0.238 | -0.057 | 0.064 | 0.028
15 | PGK2 (UniProt P07205) | -0.1 | 0.046 | 0.153 | 0.037 | 0.034
16 | PNPLA4 (UniProt P41247) | 0.068 | 0.158 | 0.042 | 0.099 | 0.178
17 | PSMB4 (UniProt P28070) | 0.024 | -0.037 | -0.038 | -0.009 | 0.03
18 | PSMD6 (UniProt Q15008) | 0.019 | -0.088 | -0.116 | -0.006 | 0.001
19 | PLCG1 isoform 2 (UniProt P19174) | -0.059 | 0.038 | 0.033 | 0.063 | -0.028

Row | Target | log2 fold change [1] | log2 fold change [2] | log2 fold change [3] | log2 fold change [4] | log2 fold change [5]
20 | POLR2C (UniProt P19387) | -0.091 | 0.125 | -0.023 | 0.155 | -0.092
21 | PMPCB (UniProt O75439) | 0.005 | 0.111 | 0.01 | 0.012 | -0.053
22 | PRMT8 (UniProt Q9NR22) | -0.002 | 0.133 | 0.046 | -0.028 | -0.015
23 | PSMD2 (UniProt Q13200) | 0.026 | -0.097 | -0.059 | 0.008 | 0.016
24 | PSMD13 (UniProt Q9UNM6) | -0.008 | -0.096 | -0.046 | -0.028 | 0
25 | PAK4 (UniProt O96013) | -0.005 | 0.045 | 0.102 | -0.02 | -0.016
26 | PDE6D (UniProt O43924) | -0.053 | 0.238 | -0.004 | -0.13 | 0.017
27 | PRKX (UniProt P51817) | -0.754 (active) | – | – | – | –
28 | PLCXD1 (UniProt Q9NUJ7) | -0.061 | – | – | – | –
29 | PELO (UniProt Q9BRX2) | -0.037 | 0.116 | 0.103 | 0.064 | -0.049
30 | PRKAR2A (UniProt P13861) | 0.044 | 0.046 | 0.054 | 0.018 | -0.003
31 | PPIL2 (UniProt Q13356) | -0.028 | 0.041 | 0.098 | -0.019 | -0.011
32 | PMM2 (UniProt O15305) | 0.003 | 0.046 | -0.027 | 0.06 | 0.009
33 | PHKG2 (UniProt P15735) | 0.028 | -0.033 | 0.013 | 0.051 | 0.026
34 | POLD3 (UniProt Q15054) | -0.027 | 0.14 | 0.104 | -0.037 | -0.009
35 | PRKACB isoform 2 (UniProt P22694) | -0.06 | 0.021 | 0.032 | -0.038 | 0.003
36 | PPP1R12B isoform 6 (UniProt O60237) | -0.051 | – | – | – | –
37 | PRKCA (UniProt P17252) | -0.035 | 0.124 | 0.14 | 0.002 | -0.038
38 | PEA15 isoform 2 (UniProt Q15121) | -0.014 | 0.1 | 0.116 | -0.063 | -0.015

Row | Target | log2 fold change [1] | log2 fold change [2] | log2 fold change [3] | log2 fold change [4] | log2 fold change [5]
39 | PLEKHM2 (UniProt Q8IWE5) | -0.027 | 0.076 | -0.016 | 0.089 | -0.048
40 | PRKAR2B (UniProt P31323) | -0.065 | -0.012 | -0.06 | -0.024 | 0.007
41 | POLR2M (UniProt P0CAP2) | -0.021 | 0.096 | 0.045 | 0.004 | -0.062
42 | PARN (UniProt O95453) | -0.018 | 0.059 | 0.071 | -0.028 | 0.025
43 | PIKFYVE (UniProt Q9Y2I7) | -0.077 | 0.106 | 0.111 | 0.068 | -0.009
44 | PURA (UniProt Q00577) | 0.116 | -0.403 | -0.092 | 0.298 | 0.043
45 | PI4K2A (UniProt Q9BTU6) | 0.015 | 0.043 | 0.064 | -0.004 | 0.013
46 | PSMA3 (UniProt P25788) | 0.051 | -0.062 | -0.022 | -0.036 | -0.029
47 | PPP4R3B (UniProt Q5MIZ7) | -0.014 | 0.069 | 0.134 | 0.003 | -0.005
48 | PLBD1 (UniProt Q6P4A8) | 0.005 | -0.011 | -0.018 | -0.006 | 0.013
49 | PDCD6IP (UniProt Q8WUM4) | -0.131 | 0.05 | 0.119 | -0.029 | -0.04
50 | PTTG1 (UniProt O95997) | -0.005 | 0.003 | 0.014 | 0.004 | 0.011
51 | PLBD2 (UniProt Q8NHP8) | 0.011 | 0.01 | 0.01 | -0.006 | 0.007
52 | PUF60 isoform 2 (UniProt Q9UHX1) | 0.044 | 0.097 | -0.312 | -0.146 | -0.079
53 | PSMC2 (UniProt P35998) | 0.031 | -0.085 | -0.092 | 0.002 | 0.001
54 | PSMD8 (UniProt P48556) | 0.014 | -0.07 | -0.01 | -0.001 | 0.071
55 | POLA2 (UniProt Q14181) | -0.023 | 0.048 | 0.114 | -0.006 | 0.034
56 | PCID2 (UniProt Q5JVF3) | -0.18 | 0.057 | 0.159 | 0.033 | -0.071
